The results in this text go back to PubChem BioAssay (NCATS).

Structures are written as SMILES. Records with an inconclusive call do not appear. A number with no mark means an inactive call. Activity calls are given as the source filed them. The call rests on the fitted dose curve; in most records, active means well fitted inhibition curve with a large enough effect; inconclusive means small, poorly fitted or top-dose-only effect; inactive means no such curve, though single readings can be large or run the other way.
On the % scale 0 is the no-effect control and ±100 the full control effect.

The assay relates to Zika virus NS2B-NS3 protease (linked construct). The assay can be described thus: Primary screen NINDS Rhodamine qHTS for Zika virus inhibitors (AID 1347160). Further: nearly all actives have a fitted effect of over 55% in size. To be noted: purified NS2B-NS3 protease, Rhodamine110 substrate fluorescence; series mostly up to 57.1 µM; activity change, negative = inhibition: at the top concentration. The source says:
Avindra Nath, Ph.D., National Institute of Neurological Disorders and Stroke (NINDS), Bethesda, MD
Radhakrishnan Padmanabhan, Ph.D., Georgetown University (GU), Washington D.C.
Zika Virus causes congenital defects, including microcephaly and is associated with Guillain-Barre syndrome, eningoencephalitis and myelitis in infected adult. […] Using a target-based approach, we hope to establish a screening paradigm to uncover novel, cell-active NS2B-NS3 protease (Zika Virus) specific inhibitors from NCATS' collection of small molecules using qHTS.
Four assay panel was created to identify potential Zika Virus inhibitors. Namely, (1) GU unlinked NS2B-NS3 AMC tagged protease qHTS, (2) GU unlinked NS2B-NS3 Rhodamine tagged protease qHTS, (3) NINDS linked NS2B-NS3 AMC tagged protease qHTS, (4) NINDS linked NS2B-NS3 Rhodamine tagged protease qHTS. Active compounds were re-acquired and re-screened to confirm inhibition. Inhibitors were further screened against various confirmatory and counterscreens in dose response format.
Early Translation Branch (ETB)
National Center for Advancing Translational Sciences (NCATS), Rockville, MD
National Institute of Health (NIH), Bethesda, Maryland
For the linked assay, Nath lab (NINDS) provided the purified linked NS2B-NS3 protease which is consists of hydrophilic domain of NS2B linked to the NS3 protease domain by a flexible (-[…]-) linker. Control compound aprotinin is obtained from Thermo Scientific (#78432; Waltham, Massachusetts). Rhodamine110 substrate ([N-Cbz]-Nle-Lys-Arg-Arg-Rhod110-Arg-Arg-Lys-Nle-[N-Cbz]) was purchased from either Genscript or Bachem.
1536-well Protease (Rhodamine110 Substrate) Assay:
Briefly, 3 microL of enzyme (25 nM final concentration), in assay buffer (10 mM Tris-HCl pH 8.0 with 0.01% Tween 20) were dispensed into a 1,536-well solid-bottom black plate (Greiner Bio One, Monroe, NC). Twenty-three nL of compounds (final concentration range 7.28 nM to 114 microM) or control Aprotinin (final concentration range 3.47 nM to 114 microM) were transferred via Wako Pin-tool (Wako Automation, Richmond, VA). Samples were incubated (room temperature, protected from light) for 15 minutes followed by a 1 microL Rhodamine110 substrate addition (1.5 microM final concentration). Plates were then immediately read on a ViewLux High-throughput CCD imager (PerkinElmer, Waltham, MA) equipped with FITC fluorescence optics (480(20) nm excitation, 540(25) nm emission), then incubated (room temperature, protected from light) for 15 minutes (~15% conversion). The change in fluorescence intensity over the 15-minute reaction period was normalized against no-inhibitor and no-enzyme controls and the resulting percent inhibition data were fitted to a 4-parameter Hill equation. Aprotinin was used as intraplate control.
Background: Quantitative high-throughput screening tests each substance at several concentrations.
`C[C@@H](CN1CCC(n2c(=O)[nH]c3cc(Br)ccc32)CC1)NC(=O)[C@@H]1C[C@H]1c1ccccc1`: the “activity change, negative = inhibition” value was 382%.

Take `FC(F)(F)c1ccc(N2CCNCC2)nc1Cl`: the “activity change, negative = inhibition” value is 31.5%.

As for `CCCCN1[C@@H]2CC[C@H]1CC(OC(c1ccc(F)cc1)c1ccc(F)cc1)C2` (stereo not given in full), the “activity change, negative = inhibition” value was 160%.

Regarding `C[C@]12CC[C@H](O[C@@H]3O[C@H](CO)[C@@H](O)[C@H](O)[C@H]3O[C@@H]3O[C@H](CO)[C@@H](O)[C@H](O)[C@H]3O)CC1=CC[C@@H]1[C@@H]2CC[C@]2(C)[C@@H](C3=CC(=O)OC3)CC[C@]12O`, the “activity change, negative = inhibition” value was 15.2% [at 15.1 µM].

Regarding `CC1=C[C@H]2O[C@@H]3[C@H](O)[C@@H](O)[C@](C)([C@@]2(CO)C[C@@H]1O)[C@]31CO1`, the “activity change, negative = inhibition” value was 4.32%.

As to `CC1=C[C@H]2O[C@@H]3C[C@H]4OC(=O)/C=C/C=C/C(=O)OCC/C(C)=C/C(=O)OC[C@@]2(CC1)[C@]4(C)[C@]31CO1`, the “activity change, negative = inhibition” value was 2.45% [at 33.1 µM].

Consider `C=C1[C@@H](C)[C@H]2[C@H](Cc3ccccc3)NC(=O)[C@]23[C@H](OC(C)=O)/C=C/[C@](C)(O)C(=O)[C@@H](C)C/C=C/[C@H]3[C@@H]1O`, for which the “activity change, negative = inhibition” value is 23.8%.

For the compound `OCc1nnc2n1-c1ccc(Cl)cc1C(c1ccccc1Cl)=NC2`, the “activity change, negative = inhibition” value was 5.77%.

Take `CC1=CC2CC[C@@H]3[C@@H](C)C[C@H](C)[C@@H](C1)N23` (stereo not given in full): the “activity change, negative = inhibition” value is -9.22% [at 112 µM].

As for `CN(C(=O)C(c1ccccc1)c1ccccc1)[C@H](CN1CC[C@H](O)C1)c1ccccc1`, the result was inactive.

With `CC(=O)O[C@@H]1[C@@H](O)[C@H]2O[C@@H]3C=C(C)[C@@H](O)C[C@]3(CO)[C@]1(C)[C@]21CO1`, the “activity change, negative = inhibition” value was 7.29% [at 33.1 µM].

Consider `COC(=O)C1=COC(C)C2CN3CCC4(C(=O)Nc5ccccc54)C3CC12` (stereo not given), for which the “activity change, negative = inhibition” value was -1.31% [at 33.1 µM].

In the case of `C=C(C)C(=O)O[C@H]1[C@@H]2[C@H](C)C(=O)O[C@@H]2C[C@@H](C)[C@@H]2C=CC(=O)[C@]21C`, the “activity change, negative = inhibition” value is 6.48% [at 33.1 µM].

With `C=C(C)[C@@H]1[C@H]2OC(=O)[C@H]1[C@]1(O)C[C@H]3O[C@]34C(=O)O[C@H]2[C@]14C`, the “activity change, negative = inhibition” value was -20.4%.

With `N#Cc1ccccc1-c1cc(-c2ccccn2)cn(-c2ccccc2)c1=O`, the “activity change, negative = inhibition” value is -1.7%.

Consider `NNC(=O)c1nn(Cc2ccc(Cl)cc2Cl)c2ccccc12`, for which the “activity change, negative = inhibition” value is -3.34%.

As to `CN1C(=O)[C@@H](Cc2c[nH]c3ccccc23)N=C(c2ccccc2F)c2ccccc21`, the outcome was inactive.

For `CC1=CC2/C=C(\C)CCC(O)C(O)/C=C/C(=O)C23C(=O)NC(CC(C)C)C3C1C` (stereo not given), the “activity change, negative = inhibition” value was -7.03% [at 33.1 µM].

Take `CCC1CN2CCc3cc(OC)c(OC)cc3C2CC1CC1=NCCc2cc(O)c(OC)cc21` (stereo not given): the “activity change, negative = inhibition” value was 9.97% [at 33.1 µM].

Turning to `COc1ccsc1CNCC[C@@]1(c2ccccn2)CCOC2(CCCC2)C1`, the “activity change, negative = inhibition” value is 20.5%.

Consider `COc1ccc(CN(C(=O)[C@@H](N)Cc2c(C)cc(C(N)=O)cc2C)[C@@H](C)c2ncc(-c3ccccc3)[nH]2)cc1C(=O)O`, for which the compound was classed as inactive.

In the case of `Cc1c(Cl)c(OCC(=O)N2CCN(C)CC2)nc2sc(C(=O)NC3CC3)c(N)c12`, the outcome was inactive.

In the case of `COC1CCCC(C)OC(=O)Cc2cc(O)cc(O)c2C(=O)C1` (stereo not given), the “activity change, negative = inhibition” value was -5.28% [at 33.1 µM].

As to `COC(=O)C12C(=O)C(C)(O)C(=O)C1(C)C(C)=CC1C34CCC(OC3=O)C(C)(C)C4CCC12C` (stereo not given), the “outcome” value was “inactive [at 33.1 µM]”.

For the compound `CC(=O)OC[C@]12C[C@H](OC(=O)CC(C)C)C(C)=C[C@H]1O[C@@H]1[C@H](O)[C@@H](OC(C)=O)[C@@]2(C)[C@@]12CO2`, the “activity change, negative = inhibition” value was 16.4% [at 33.1 µM].

For `Cc1sc2c(c1C)C(c1ccc(Cl)cc1)=N[C@@H](CC(=O)Nc1ccc(O)cc1)c1nnc(C)n1-2`, the “activity change, negative = inhibition” value was -9.41% [at 15.1 µM].

Regarding `Clc1ccc([C@]23CNC[C@H]2C3)cc1Cl`, the outcome was inactive.

For `CNc1ccc2oc(C[C@H]3O[C@@]4(CC[C@H]3C)O[C@H](C(C)C(=O)c3ccc[nH]3)[C@H](C)C[C@H]4C)nc2c1C(=O)O` (stereo not given in full), the result was inactive.

As for `Cc1ccc2c(c1)[C@H]1CN(C)CC[C@H]1N2C(=O)CSc1nnnn1-c1ccc(Cl)cc1`, the “activity change, negative = inhibition” value was -15.7%.

Take `COc1cc2c(c(OC)c1OC)-c1ccc(SC)c(=O)cc1[C@@H](NC(C)=O)CC2`: the “activity change, negative = inhibition” value was 13.4%.

`COc1cc(O)c2c(c1)/C=C/C[C@@H](O)[C@@H](O)C(=O)CCC[C@H](C)OC2=O`: the “activity change, negative = inhibition” value is -0.0145% [at 33.1 µM].

Turning to `CC(C)OC(=O)c1ccnc2cc(C(OCCN3CCCCC3)c3ccccc3Cl)sc12` (stereo not given), the “activity change, negative = inhibition” value was 171%.

As to `CC1(C)C(=O)N(c2ccc(C#N)c(C(F)(F)F)c2)C(=O)N1CCCCO`, the “activity change, negative = inhibition” value is 9.23%.

Take `C=C1[C@@H](C)C2[C@H](Cc3ccccc3)NC(=O)[C@@]23C(/C=C/C[C@H](C)C[C@@](C)(O)/C=C/[C@@H]3OC(C)=O)[C@@H]1O` (stereo not given in full): the “activity change, negative = inhibition” value is 9.65%.

In the case of `CCOC(=O)c1ccc(-c2ccc(OC(=O)N(C)Cc3cccc(-c4ccncc4)c3)cc2)cc1`, the “activity change, negative = inhibition” value is 17.6%.

`CC(=O)O[C@H]1CC[C@H]2[C@@H]3CC[C@H]4CC(=O)C=C(C)[C@]4(C)[C@H]3CC[C@]12C`: the “activity change, negative = inhibition” value was -13.4%.

For `CC[C@H](O)[C@@H](C)[C@H]1O[C@@H]1C[C@H](C)/C=C/C=C(\C)[C@H]1OC(=O)C[C@H](O)CC[C@@](C)(O)[C@@H](OC(C)=O)/C=C/[C@@H]1C`, the “activity change, negative = inhibition” value is -8.02%.

With `CC(=O)OC[C@]12C[C@H](OC(=O)CC(C)C)C(C)=C[C@H]1O[C@@H]1[C@H](O)[C@@H](O)[C@@]2(C)[C@]12CO2`, the “activity change, negative = inhibition” value is 4.1% [at 33.1 µM].

For `CO[C@@H](/C=C/CC/C=C/C(=O)O)[C@@H](O)[C@H](C)/C=C(\C)[C@@H](O)[C@H](C)C(=O)CCCC1CC(=O)NC(=O)C1`, the “activity change, negative = inhibition” value was -26.7% [at 112 µM].

Consider `Cc1cccc(NC(=O)NC2N=C(c3ccccc3)c3ccccc3N(CC(=O)c3ccccc3C)C2=O)c1` (stereo not given), for which the “activity change, negative = inhibition” value was 15.6%.
